A short description of test [1]: compounds binding Alexa647 anti-His antibody – biochemical, small-molecule microarray, 635 nm fluorescence, artefact control for SMM control protein annotation, primary screen (AID 1128).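 Also: score merges feature fluorescence with signal-to-noise for each printed compound spot.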 The settings on record: higher = more signal.
For test [2], the system named is Human papillomavirus type 1a E7 protein (residues 1-88). Nature of the test: HPV1a E7 small-molecule binders, primary screen, biochemical, small-molecule microarray, residues 1-88, 635 nm (AID 1129). The settings on record: small-molecule microarray binding, fluorescence 635 nm; higher = more signal.
The target of test [3] is Focal adhesion kinase 1 (Homo sapiens) (UniProt Q05397). Nature of the test: PTK2 protein binding on printed compound slides – biochemical, small-molecule microarray, 635/667 nm fluorescence, BSA, DTT, primary screen (AID 1130).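 Also: composite of spot emission at 667 nm and signal to noise over triplicate slides.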 The settings on record: 635 nm fluorescence, higher = more signal.
Test [4] concerns Fibrinogen (Alexa647-labelled). Put plainly: Alexa647-fibrinogen binding to printed small molecules – biochemical, small-molecule microarray, 635/667 nm fluorescence, artefact control for SMM control-protein annotation, profiling panel (AID 1131).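 Also: z-score merges 667 nm fluorescence with per-spot signal-to-noise over triplicate slides.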 The settings on record: fibrinogen-A647 binding fluorescence, higher = more signal.
Test [5] deals with Follistatin (Homo sapiens) (UniProt P19883). Put plainly: FST protein binding to printed compounds – biochemical, small-molecule microarray, 635/667 nm fluorescence, primary screen (AID 1132). The settings on record: 635 nm fluorescence, higher = more signal.
Test [6] addresses Fibroblast growth factor 2 (Homo sapiens) (UniProt P09038). Put plainly: basic fibroblast growth factor binding to printed compounds – biochemical, small-molecule microarray, 635/667 nm fluorescence, primary screen (AID 1133). The settings on record: FGF2, fluorescence 635/667, higher = more signal.
Test [7] can be described thus: JC-1 mitochondrial potential readout, lung cancer cells – cell-based, A549, JC-1 fluorescence, basal, 24 h, 100 nL, profiling panel (AID 1138).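 Also: A549 lung adenocarcinoma cells under basal conditions with no added stimulus; test concentration not given here.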 The settings on record: higher = more signal.
A further test concerns Lefty1. Put plainly: Lefty1 protein binding to printed compounds – biochemical, small-molecule microarray, 635/667 nm fluorescence, primary screen (AID 1139). The settings on record: fluorescence 635/667, higher = more signal.
The subject of test [8] is wheat germ agglutinin (Triticum aestivum), Alexa647-labelled. Put plainly: Alexa647-WGA lectin binding to printed small molecules – biochemical, small-molecule microarray, 635/667 nm fluorescence, artefact control for SMM control-protein annotation, profiling panel (AID 1140).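 Also: score merges 667 nm feature emission with signal to noise over triplicate slides.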 The settings on record: WGA-A647 binding, 635 nm fluorescence, higher = more signal.
In test [9] the target is Luciferin 4-monooxygenase (Photinus pyralis) (UniProt P08659). Put plainly: inhibition of purified Photinus pyralis luciferase – biochemical, luminescence, purified enzyme, 2006 set, primary screen (AID 1141).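 Also: cell-free assay with purified firefly luciferase at 100 ng per well in PBS; test concentration not given here.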 The settings on record: purified firefly luciferase, SteadyGlo luminescence, 30 min; higher = more signal, called active from +8 up or from −8 down.
In test [10] the test system is Wnt5a (protein binding on small-molecule microarray). Nature of the test: small molecules binding Wnt5a protein – biophysical, small-molecule microarray, 635/667 nm fluorescence, primary screen (AID 1142).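 Also: fluorescence read at 667 nm with signal to noise per printed feature.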 The settings on record: 635 nm fluorescence, higher = more signal.
The nature of test [11]: ATP-based viability of Huh7 replicon cells – cell-based, CellTiter-Glo luminescence, basal, 48 h, cytotoxicity control for HCV replication inhibitor project, primary screen (AID 1143).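 Also: Huh7 hepatoma cells carrying a hepatitis C replication reporter with no stimulus; test concentration not given here.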 The settings on record: higher = more signal, called active from +8 up or from −8 down. On the technique in general: In antiviral work, replicon cells carry a viral genome segment that copies itself.

A short description of test [12]: Pseudomonas biofilm growth suppression – PAO1 strain, BacTiter-Glo luminescence, LB-PBS, primary screen (AID 1144). The settings on record: P. aeruginosa PAO1 biofilm, 12 h, higher = more signal.
Test [13] in a line: basal CRE-LacZ reporter activity in PC12 – cell-based, unstimulated, primary screen (AID 1145). The settings on record: no forskolin, luminescence, 4.5 h, higher = more signal, called active from +8 up or from −8 down.
Test [14] in a line: forskolin-driven CRE-LacZ activity in PC12 – cell-based, CRE-LacZ reporter, forskolin-stimulated, primary screen (AID 1146).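 Also: PC12 cells with 6xCRE LacZ reporter stimulated by forskolin 10 µM; beta-galactosidase reporter signal reflecting CREB driven transcription.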 The settings on record: luminescence, 4.5 h, higher = more signal, called active from +8 up or from −8 down.
Test [15] concerns the target Streptavidin (Streptomyces avidinii) (UniProt P22629). Nature of the test: compounds binding control protein streptavidin – biophysical, small-molecule microarray, 635/667 nm fluorescence, artefact control for SMM compound annotation, primary screen (AID 1147).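 Also: signal reflects streptavidin binding to arrayed compounds as a control protein.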 The settings on record: higher = more signal.
The nature of test [16]: probe aInhba binding on compound microarray – biochemical, small-molecule microarray, 635/667 nm fluorescence, primary screen (AID 1148).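 Also: score merges 667nm spot fluorescence with signal-to-noise for antibody binding to printed compounds.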 The settings on record: higher = more signal.
Test [17] addresses Torsin-1A (Homo sapiens) (UniProt O14656). Put plainly: TOR1A wild-type binding on microarray – cell lysate, small-molecule microarray, lysate, 635/667 nm, primary screen (AID 1149). The settings on record: COS7 hTOR1A-WT lysate, 635 nm fluorescence, higher = more signal.
The target is the same in test [18]. Nature of the test: torsin A mutant lysate binding on microarrays – cell lysate, small-molecule microarray, COS7 lysate, 635/667 nm fluorescence, primary screen (AID 1150).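 Also: score pools 667 nm emission and signal to noise measuring lysate protein binding.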 The settings on record: COS7 hTOR1A mutant lysate, 635 nm fluorescence, higher = more signal.
The test system of test [19] is Sonic hedgehog protein (Shh). Put plainly: Sonic hedgehog microarray binding compounds – biochemical, small-molecule microarray, 635/667 nm fluorescence, primary screen (AID 1151).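 Also: Shh protein binding to compounds spotted on small-molecule microarray slides; score combines spot fluorescence intensity with signal-to-noise across triplicate slides.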 The settings on record: 635 nm fluorescence, higher = more signal.

Values joined by “and” are separate entries in the source; they are usually repeats but may differ in a detail not shown here. Identical values can stand only once. Active and inactive are the calls of the source. Unless noted, no rule for the calls is given here.

Sequence of Luciferin 4-monooxygenase (Photinus pyralis) (P08659 whole entry, looked up): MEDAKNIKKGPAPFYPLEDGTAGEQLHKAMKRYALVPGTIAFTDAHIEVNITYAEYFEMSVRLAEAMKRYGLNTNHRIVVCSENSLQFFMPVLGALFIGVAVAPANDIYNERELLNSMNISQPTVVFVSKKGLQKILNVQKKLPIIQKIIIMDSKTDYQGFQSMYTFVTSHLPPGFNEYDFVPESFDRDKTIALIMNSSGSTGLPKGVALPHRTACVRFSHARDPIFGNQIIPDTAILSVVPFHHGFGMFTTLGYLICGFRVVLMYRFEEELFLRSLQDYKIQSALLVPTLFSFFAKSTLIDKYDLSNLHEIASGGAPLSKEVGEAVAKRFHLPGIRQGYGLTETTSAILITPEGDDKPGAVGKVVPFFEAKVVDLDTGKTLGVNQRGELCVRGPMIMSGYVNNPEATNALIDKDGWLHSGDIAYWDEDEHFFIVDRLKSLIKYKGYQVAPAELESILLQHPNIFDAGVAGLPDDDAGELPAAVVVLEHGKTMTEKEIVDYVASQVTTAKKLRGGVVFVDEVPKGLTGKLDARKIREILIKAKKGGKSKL
Sequence of Follistatin (Homo sapiens) (P19883 whole entry, looked up): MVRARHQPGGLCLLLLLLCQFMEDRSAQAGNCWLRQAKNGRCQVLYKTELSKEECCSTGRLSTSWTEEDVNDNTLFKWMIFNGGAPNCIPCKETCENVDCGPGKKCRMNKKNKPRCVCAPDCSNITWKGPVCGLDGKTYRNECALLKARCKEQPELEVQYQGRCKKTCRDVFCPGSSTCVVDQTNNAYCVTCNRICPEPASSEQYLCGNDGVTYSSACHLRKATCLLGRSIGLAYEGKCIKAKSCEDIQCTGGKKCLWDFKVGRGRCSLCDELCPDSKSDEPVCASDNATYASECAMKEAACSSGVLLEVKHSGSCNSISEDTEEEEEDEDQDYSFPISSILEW
Sequence of Streptavidin (Streptomyces avidinii) (P22629 whole entry, looked up): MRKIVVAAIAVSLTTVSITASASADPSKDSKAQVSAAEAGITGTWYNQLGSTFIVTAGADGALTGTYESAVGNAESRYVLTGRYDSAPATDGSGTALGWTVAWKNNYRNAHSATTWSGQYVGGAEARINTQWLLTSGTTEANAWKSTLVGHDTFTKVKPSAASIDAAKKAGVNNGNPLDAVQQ
Sequence of Torsin-1A (Homo sapiens) (O14656 whole entry, looked up): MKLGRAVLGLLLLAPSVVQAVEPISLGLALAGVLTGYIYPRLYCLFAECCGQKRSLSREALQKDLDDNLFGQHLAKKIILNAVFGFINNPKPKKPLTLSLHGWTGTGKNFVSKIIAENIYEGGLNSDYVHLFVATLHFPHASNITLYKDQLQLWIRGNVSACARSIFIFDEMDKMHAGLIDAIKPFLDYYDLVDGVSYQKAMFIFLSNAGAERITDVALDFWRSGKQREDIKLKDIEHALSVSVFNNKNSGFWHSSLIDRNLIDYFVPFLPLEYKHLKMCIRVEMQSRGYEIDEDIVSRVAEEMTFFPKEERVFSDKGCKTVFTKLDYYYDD
Sequence of Focal adhesion kinase 1 (Homo sapiens) (Q05397 whole entry, looked up): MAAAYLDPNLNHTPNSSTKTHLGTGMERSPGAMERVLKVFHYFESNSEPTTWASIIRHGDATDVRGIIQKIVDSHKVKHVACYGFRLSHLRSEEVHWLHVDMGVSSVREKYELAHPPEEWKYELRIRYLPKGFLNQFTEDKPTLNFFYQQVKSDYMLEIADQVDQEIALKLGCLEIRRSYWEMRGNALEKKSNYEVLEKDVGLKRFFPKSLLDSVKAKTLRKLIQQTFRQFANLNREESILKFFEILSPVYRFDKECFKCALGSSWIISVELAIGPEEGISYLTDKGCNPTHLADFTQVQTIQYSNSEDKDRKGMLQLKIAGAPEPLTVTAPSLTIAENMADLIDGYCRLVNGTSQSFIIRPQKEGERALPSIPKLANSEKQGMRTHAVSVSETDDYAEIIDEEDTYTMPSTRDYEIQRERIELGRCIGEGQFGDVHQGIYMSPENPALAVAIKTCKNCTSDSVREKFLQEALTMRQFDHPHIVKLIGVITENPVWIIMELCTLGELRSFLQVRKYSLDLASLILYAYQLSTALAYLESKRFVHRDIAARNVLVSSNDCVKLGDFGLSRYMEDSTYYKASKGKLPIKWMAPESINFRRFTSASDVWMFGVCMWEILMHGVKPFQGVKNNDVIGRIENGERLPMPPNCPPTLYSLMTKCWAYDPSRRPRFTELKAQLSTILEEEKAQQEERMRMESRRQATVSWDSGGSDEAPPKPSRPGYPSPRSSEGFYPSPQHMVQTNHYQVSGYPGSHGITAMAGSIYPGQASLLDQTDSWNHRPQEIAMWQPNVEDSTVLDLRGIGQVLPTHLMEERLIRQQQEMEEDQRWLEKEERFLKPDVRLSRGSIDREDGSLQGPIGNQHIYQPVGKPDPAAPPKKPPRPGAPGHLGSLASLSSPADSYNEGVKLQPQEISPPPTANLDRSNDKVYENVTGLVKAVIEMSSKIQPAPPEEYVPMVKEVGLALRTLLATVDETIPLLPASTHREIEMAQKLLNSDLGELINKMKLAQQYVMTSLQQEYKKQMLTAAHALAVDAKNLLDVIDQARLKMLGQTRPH
Sequence of Fibroblast growth factor 2 (Homo sapiens) (P09038 whole entry, looked up): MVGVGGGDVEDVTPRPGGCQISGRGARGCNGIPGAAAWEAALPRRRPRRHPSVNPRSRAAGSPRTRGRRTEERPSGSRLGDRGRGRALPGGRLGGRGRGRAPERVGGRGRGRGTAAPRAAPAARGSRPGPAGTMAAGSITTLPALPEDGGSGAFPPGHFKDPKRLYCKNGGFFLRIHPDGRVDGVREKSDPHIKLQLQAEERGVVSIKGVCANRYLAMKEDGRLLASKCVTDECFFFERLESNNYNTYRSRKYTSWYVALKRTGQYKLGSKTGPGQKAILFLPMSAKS

Take `C=C[C@@H](C)[C@@H](O)c1ccc(O)c2ccccc12`: the composite z-score was -0.46 and 0.408 in [1]; -1.07 and -0.498 in test [2]; -0.221 and -0.422 in test [3]; -1.54 and 0.509 in test [4]; 0.105 and 0.431 in [5]; -0.162 and -0.329 in test [6]. Moreover, the composite z-score is -0.863 and -0.286 in the test on Lefty1; -1.19 and 0.506 in test [8]; 0.0168 and -0.729 in test [10]; -1.28 and -0.645 in test [15]; -0.304 and -0.278 in test [16]; -1.2 and -1.52 with Torsin-1A (Homo sapiens) [17]. Moreover, the composite z-score in the test with Torsin-1A (Homo sapiens) [18] is -1.14 and -0.798; in test [19], -0.103 and 0.297. For the same compound, the z-score in [7] is 0.287 and -0.728; in [9], -1.48 (inactive) and -0.181 (inactive); in test [11] it was 0.61 (inactive) and -1.13 (inactive); in test [12], -0.647 (inactive) and -0.589 (inactive); in [13] it was 2.68 (inactive) and -0.3 (inactive); in test [14] it was 3.22 (inactive) and 5.31 (inactive).
For `C=CCN(C(=O)C1N(c2ccc(CCO)cc2)C(=O)C2C(C(=O)O)C3C=CC21O3)c1ccc(OC)cc1` (stereo not given), the composite z-score in [1] is 0.0218 and -0.668; in [2], -0.304 and -0.769; in test [3], 0.0134 and -1.17; in test [4], -0.369 and -1.3; in test [5] it was -0.697 and -0.794; in [6], -1.24 and -1.75. The composite z-score in the test with Lefty1 is -0.708 and -0.967; in [8] it was 0.0183 and -0.967; in test [10] it was -0.416 and -0.717; in test [15] it was -0.683 and -1.98; in test [16] it was -0.0066 and -0.311; with Torsin-1A (Homo sapiens) [17], -1.29 and -2.7. The composite z-score with Torsin-1A (Homo sapiens) [18] is -0.584 and -1.23; in test [19] it was -0.141 and -1.28. In addition, the z-score in test [7] is -0.742 and -0.718; in [9], -0.622 (inactive) and 2.07 (inactive); in test [11], -0.0172 (inactive) and -1.2 (inactive); in test [12] it was -0.143 (inactive) and -1.34 (inactive); in test [13], 0.333 (inactive) and -1.97 (inactive); in test [14], -0.0772 (inactive) and -0.526 (inactive).
With `C=CCN(CCCC)C(=O)C1N(CCCCCCO)C(=O)C2C(C(=O)O)C3C=CC21O3` (stereo not given), the composite z-score is -1.27 and 0.826 in test [1]; -0.618 and -0.472 in test [2]; -0.725 and -0.445 in test [3]; -0.574 and -1.65 in [4]; -1.74 and -2.89 in test [5]; -1.97 and -2.02 in [6]. In addition, the composite z-score in the test on Lefty1 is -2.3 and -2.2; in [8] it was 0.483 and -1.28; in test [10] it was -0.718 and -0.319; in test [15], -1.46 and -1.12; in test [16], -0.35 and -0.312; in the test with Torsin-1A (Homo sapiens) [17] it was 1.31 and -1.36. The composite z-score with Torsin-1A (Homo sapiens) [18] was -2.04 and -2.49; in [19], -1.18 and -1.43. Besides, the z-score in [7] was -0.242 and 0.214; in test [9], 0.314 (inactive) and 0.488 (inactive); in [11] it was 0.427 (inactive) and 0.424 (inactive); in [12], 0.759 (inactive) and 2.36 (inactive); in test [13] it was 0.0645 (inactive) and -0.769 (inactive); in [14] it was 0.149 (inactive) and 0.147 (inactive).
Take `COC(=O)C1=C(C)N(Cc2ccccc2)C2=C3C(=O)CCC[C@@H]3[C@@](O)(C(=O)OC)C(=O)N2[C@@H]1c1ccccc1`: the composite z-score in [1] is 0.043 and -0.496; in test [2], 0.501 and 0.0093; in test [3], -0.12 and 0.177; in test [4], 0.335 and -1.14; in [5], 0.584 and 0.158; in test [6], 0.997 and 0.581. Besides, the composite z-score in the test with Lefty1 was 0.573 and 0.217; in test [8], 0.121 and -1.1; in [10] it was -0.0849 and 0.288; in test [15], 0.14 and -0.503; in [16], 0.155 and -0.0762; with Torsin-1A (Homo sapiens) [17], 0.555 and -0.0343. Further, the composite z-score is 0.844 and 0.0578 with Torsin-1A (Homo sapiens) [18]; 0.544 and 0.586 in test [19]. In addition, the z-score is 1.22 and 0.728 in [7]; -1.29 (inactive) and -1.47 (inactive) in test [9]; -0.5 (inactive) and -1.53 (inactive) in [11]; 0.311 (inactive) in test [12]; 1.65 (inactive) and 1.38 (inactive) in [13]; 0.703 (inactive) and -1.7 (inactive) in test [14].

Source of the values: PubChem BioAssay.
